The values below come from PubChem BioAssay AID624305 (National Center for Advancing Translational Sciences (NCATS), 2012).

Records with an inconclusive call do not appear. A number with no mark means an inactive call. Calls of active or inactive are those of the source. Calls follow the shape of the dose curve; as a rule, active = well fitted activation curve with a large enough effect; inconclusive = small, poorly fitted or top-dose-only effect; inactive = no such curve, though single readings can be large or run the other way.
Potency is read from the fitted curve at half-maximal effect.

A short description of the test: qHTS assay for re-activators of p53 using a Luc reporter: Hit Validation. Also: nearly all actives have a fitted effect of over 75% in size. As to activation: 0% is about no effect. The note with it: p53-responsive luciferase reporter cells, luminescence, H1299 line expressing heat-sensitive Ala138Val p53; series mostly up to 46.1 µM. The gist of the method: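 H1299 (p53-null) cells stably carrying p53-A138V and a BP100-luciferase reporter, 1000 cells/well, treated 24 h at 37 deg C. Compounds at several concentrations, 1:5 dilution; nocodazole control; luminescence read after 10 min with detection reagent.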
A general note: In qHTS, concentration-response curves come from the screen itself.
For `CC(C)NC(=S)N1CCN(S(C)(=O)=O)CC1`, the Potency entry was “inactive”.
For `Cn1c(=N)n(CC(=O)c2ccc(Cl)c(Cl)c2)c2ccccc21`, the Potency was 0.58 µM (active).
On to `CC(=O)c1ccc(NC(=O)CCc2nnc3ccc(NCc4ccco4)nn23)cc1`, for which the Potency was 11.6 µM (active).
As to `NNC(=O)c1cccc(O)c1`, the Potency result is “inactive”.
The same measure, in the same setting: under `Cc1ccc(NC(=S)NC(=O)c2cccs2)cc1F` stands 9.2 µM (active); under `NC(=NCc1ccccc1)c1cccc([N+](=O)[O-])c1`, “inactive”; under `COc1ccc2cnn(CCOc3ccccc3)c(=O)c2c1OC`, 1.03 µM (active).
Turning to `CN(NC1CC(=O)N(c2ccccc2)C1=O)c1ccccc1` (stereo not drawn), the Potency result was “inactive”.
Regarding `CCOC(=O)c1ccc2ncc(C(=O)OCC)c(NCc3ccco3)c2c1`, the Potency result is “inactive”.
Regarding `O=C(CC1CCCCC1)NCc1ccc(Cl)cc1`, the Potency was 11.6 µM (active).
Take `CC(=O)Nc1ccc(SCC(=O)c2cc(C)n(-c3ccccc3)c2C)cc1`: the Potency is 5.8 µM (active).
On to `CCOC(=O)c1[nH]nc(C(=O)c2ccc(Br)cc2)c1O`, for which the Potency result is “inactive”.
On the same count and under the same terms, then `CC(/C=N/Nc1nc2ccccc2[nH]1)=C\c1ccccc1`, with 0.651 µM (active).
Turning to `Cc1cccc(NC(=O)Nc2ccc(C)cc2Br)c1`, the Potency was 16.4 µM (active).
As to `COC(=O)CSc1nc2cc(OC)ccc2cc1C#N`, the Potency was 9.2 µM (active).
Regarding `Cc1cc(C)cc(OCC(=O)NNC(=O)c2ccccn2)c1`, the Potency entry was “inactive”.
In the case of `C/C(=N\NC(=O)c1ccc(F)cc1)c1ccccn1`, the Potency is 2.06 µM (active).
As for `Cc1ccc(C(=O)c2cc([N+](=O)[O-])ccc2N2CCCCC2)cc1C`, the Potency entry was “inactive”.
For the molecule `O=C(NNc1c2ccccc2nc2ccccc12)c1ccc(O)cc1`, the Potency result is “inactive”.
As for `COc1cccc(/C=N/NC(=O)CCc2n[nH]c(=O)[nH]c2=O)c1O`, the Potency result is “inactive”.
`COc1ccc(N2CCN(CC(=O)Nc3ccc(C)cc3)CC2)cc1`: the Potency entry is “inactive”.
As for `CC(C)(C)c1ccc(/C=C2\SC(=O)N(CCNC(=O)c3cccc(S(=O)(=O)N4CCOCC4)c3)C2=O)cc1`, the Potency was 1.84 µM (active).
Same read-out and setting: under `C=CCOc1c(OC)cc(/C=N/Nc2cccc(C(=O)O)c2)c(Br)c1Br` stands 13 µM (active).
In the case of `Cc1cc(Br)c(S(=O)(=O)NCCN2CCOCC2)cc1C`, the Potency result was “inactive”.
Take `Cc1occc1C(=O)NNC(=S)Nc1ccccc1C(F)(F)F`: the Potency was 13 µM (active).
Regarding `O=C(Cn1cc(SCc2ccc(F)cc2)c2ccccc21)N1CCOCC1`, the Potency entry is “inactive”.
Same read-out and setting: under `O=C(NC(=S)Nc1cccc(O)c1)C1CCCCC1` stands 14.6 µM (active).
On to `c1ccc(-n2ncc3c(N4CCCCC4)ncnc32)cc1`, for which the Potency is 1.16 µM (active).
As to `O=C1NCCCc2c1oc1ccc(O)cc21`, the activation was 41% [at 9.22 µM].
Consider `CCOP(=O)(OCC)C(NC(=O)Nc1ccccc1)C(N)=O` (stereo not drawn), for which the Potency result is “inactive”.
Still for that read-out and setting: under `O=C(NOCc1ccccc1)c1ccccc1` stands 9.2 µM (active); under `COc1ccc(C(=O)NC2CCc3ccccc32)cc1OC1CCN(C(C)C)CC1` (stereo not drawn), “inactive”.
On to `S=c1[nH]nc(-c2ccco2)n1Cc1ccccc1`, for which the Potency entry was “inactive”.
Still for that read-out and setting: under `O=C(N/N=C1\CCc2ccccc21)c1ccccc1O` stands 1.03 µM (active); under `Cc1cc(=O)[nH]c(N/N=C/c2ccccn2)n1`, 13 µM (active).
Consider `Cn1c(CCN2CCCCC2)nc2cc(NC(=O)Nc3ccccc3)ccc21`, for which the Potency result was “inactive”.
The same measure, in the same setting: under `CC1CC1C(=O)Nc1nc2ccc(S(C)(=O)=O)cc2s1` (stereo not drawn) stands “inactive”; under `COC(=O)c1ccc(-c2nc(-c3cccs3)no2)cc1`, 0.146 µM (active).
